The panel holds about 83,000 compounds, 20% with a hit somewhere; the sample as a whole holds those more often.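 In brief: 96-well plates, 48 h treatment, single concentration, percent growth endpoint.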 Unmarked numbers belong to inactive results. Active and inactive are the calls of the source. How the source made its calls: active means growth percent below 10; inactive means the rest.
The compounds below were run on T-47D breast (assay: NCI-60 one-dose screen, 48 h (100 = growth as untreated, 0 = no growth, -100 = all killed)). Conditions: 10 µM unless noted.
`COc1cc2ncnc(-n3ncc4cc(NC(=O)Nc5ccccc5)ccc43)c2cc1OC` was tested, and the growth was -7.28% (active).
With `CC1(c2ccc(Br)cc2)NC(=O)NC1=O` (stereo unspecified) the growth was 82.2%.
`O=C(N/N=C\c1ccc(Cl)cc1)C(=O)N/N=C\c1ccc(Cl)cc1` showed a growth of 99.2%.
With `COc1cc(-c2nc(/C=C3/C(=O)Nc4ccccc43)c3ccccn23)cc(OC)c1OC` the growth was 53.7%.
`CCCCN(CCCC)c1ccc(C(=O)O)cc1` gave a growth of 94.7%.
With `COC(=O)c1c[n+]([O-])ccc1OC` the growth was 114%.
For `CC(=O)O.[In]`, the growth was 103%.
With `Cc1nnc(/N=C2\NC(=O)/C(=C/C=C/c3ccccc3)S2)s1` the growth was 53.8%.
`CC(=O)N1N=C(c2ccc(Cl)cc2)CC1c1cn(-c2ccccc2)nc1-c1ccc([N+](=O)[O-])cc1` (stereo unspecified) was tested, and the growth was 86.9%.
`O=C1Nc2ccccc2/C1=C/c1cn(CC(O)Cn2cc(/C=C3\C(=O)Nc4ccccc43)c3ccccc32)c2ccccc12` (stereo unspecified) was tested, and the growth was -46.1% (active).
In the case of `Nc1nc2c(c3ncncc13)C(c1cccc(C(F)(F)F)c1)Cc1ncncc1-2` (stereo unspecified), the growth is reported as 37.9%.
`O=C(Nc1ccccc1)Nc1ccc(Nc2ncnc3sc4c(c23)CCCC4)cc1` was tested, and the growth was 101%.
With `O=C(/C=C\c1ccc(NCc2ccc(C(=O)O)cc2)cc1)CCl` the growth was -22.8% (active).
`CCCC(C)c1cc(Cc2cc(Cl)cc(Cl)c2O)c(O)c(Cc2cc(Cl)cc(Cl)c2O)c1` (stereo unspecified) was tested, and the growth was 6.27% (active).
Compound `CCC(C)(CC)c1ccc(O)c(C)c1` has a growth of 101%.
Compound `CC1(C)CC(=O)C2=C(C1)Oc1nc(N)c(C#N)c(N)c1C2c1ccc(F)cc1` (stereo unspecified) has a growth of 116%.
